Data: PubChem BioAssay AID1347417 (National Center for Advancing Translational Sciences (NCATS), 2020)
The campaign covered roughly 120,000 compounds. About 5,300 (4.4%) were called active. About 22% were inconclusive and are not listed. The call rests on the fitted dose curve; in most records, active means well fitted inhibition curve with a large enough effect; inconclusive means small, poorly fitted or top-dose-only effect; inactive means no such curve, though single readings can be large or run the other way. The list comes from a sample in which actives are over-represented; it also holds similar structures and randomly drawn compounds. Entries that show only a call come without a potency.

Assay: qHTS Primary assay for Inhibitors of Plasmodium falciparum Dd2 growth in vitro; further: nearly all actives have a fitted effect of over 65% in size
Conditions: P. falciparum Dd2 growth, SYBR Green, 72 h; series mostly up to 28.9 µM
Summary of the method: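 Infected erythrocytes (Dd2, 0.3% parasitemia, 2.5% hematocrit final) are added to compound in RPMI-1640/Albumax II medium, grown 72 h at 37C in low oxygen, then lysed with saponin/Triton-X containing SYBR Green and read by fluorescence.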
Potency means the concentration at half of the fitted maximal effect.

Row | SMILES | Potency
1 | Cc1ncsc1C1N(C2CCN(C(=O)c3ccncc3)CC2)C(=O)C12CCCC2 (stereo not given) | inactive
2 | CS(=O)(=O)N(C1CCOCC1)C1CCN(C(=O)CC2CCCC2)CC1 | inactive
3 | Cc1ccc(C2CCN(C(=O)c3cnn(-c4ccccc4Cl)c3C3CCN(C(=O)OC(C)(C)C)CC3)C2)cc1 (stereo not given) | 3.98 µM (active)
4 | CCC(CC)C(=O)N1CC(C(=O)N(C)C)C2(CCOCC2)C1 (stereo not given) | inactive
5 | Cc1ccc(S(=O)(=O)NCc2nc3nc(C)cc(C)n3n2)cc1 | inactive
6 | COc1ccc(OC)c(S(=O)(=O)N2CCCCCCNC(=O)CC2c2ccccc2)c1 (stereo not given) | inactive
7 | COc1ccc(-c2nc3c(c(SCC(=O)Nc4ccc(C(=O)O)cc4)n2)Cc2ccccc2O3)cc1 | inactive
8 | CCOC(=O)c1c(NC(=O)c2cc(-c3ccc(Cl)cc3)on2)sc2c1CCCC2 | inactive
9 | O=C(NCCc1ccccc1)N1CCCCCC1CN1CCOCC1 (stereo not given) | 7.94 µM (active)
10 | COc1ccc(Cn2ccnc2SCC(=O)Nc2ccc3c(c2)OCO3)cc1 | inactive
11 | Cc1cccc(-n2ccnc2SCC(=O)Nc2cc(C(F)(F)F)ccc2Cl)c1 | 3.55 µM (active)
12 | O=c1c2cccnc2n(Cc2cccc(F)c2)c(=O)n1Cc1ccccc1Cl | 12.6 µM (active)
13 | Cc1cccc(NC(=O)CSc2nc(-c3ccco3)cc(C(F)(F)F)n2)c1C | inactive
14 | CCC(C)N1Cc2cc(NC(=O)c3ccc([N+](=O)[O-])cc3)ccc2OCC1=O (stereo not given) | inactive
15 | CCOc1ccccc1CNC(=O)C1CCCN(S(=O)(=O)c2ccc3c(ccn3C)c2)C1 (stereo not given) | inactive
16 | COc1ccc(CC(=O)N2CCC(Cc3nc(-c4ccccc4)no3)CC2)cc1OC | inactive
17 | O=C(c1cccc(Cl)c1)N1CCC2(CC1)NCc1ccccc1NC2=O | inactive
18 | COc1ccc(N2CCN(C(=O)c3cn(C)c4ccc(S(=O)(=O)N5CCOCC5)cc4c3=O)CC2)cc1 | inactive
19 | C=CCN(C)C(=O)[C@@H](C)C1CC[C@@]2(C)Cc3sc(Nc4c(Cl)cccc4Cl)nc3[C@@H](C)[C@@H]2[C@H]1O (stereo not given in full) | inactive
20 | COc1ccc(CNC(=O)[C@@H]2Cc3cn(Cc4ccncc4)c4cccc(c34)[C@H](CC(C)C)N2)cc1 | inactive
21 | CCN1CCN(C(=O)C23CCCC=C2N(C2CCCC2)C(=O)CC3)CC1 (stereo not given) | inactive
22 | Cn1cc(-c2ccccc2Oc2ccccc2)c2nc(CN3CCNC(=O)C3)cn2c1=O | inactive
23 | CN(C)c1cccc(C(=O)Nc2nc3ccc(S(=O)(=O)NC(C)(C)C)cc3s2)c1 | 11.2 µM (active)
24 | CCc1nc2nc(C)cc(Nc3ccc(F)c(Cl)c3)n2n1 | 3.55 µM (active)
25 | O=C1Nc2ccccc2CC12CCN2Cc1cncs1 (stereo not given) | inactive
26 | Cc1cc(C)cc(C(=O)N2CC(c3nnc(-c4ccncc4)o3)C3(CCOCC3)C2)c1 (stereo not given) | inactive
27 | OCc1cccc(-c2cc(C3=CCOCC3)c3cncn3c2)c1 | inactive
28 | O=C1NCc2ccccc2CC12CCN(Cc1cccc(Cl)c1)CC2 | inactive
29 | O=C(O)CCn1ncc2cc(OC3CCN(C(=O)C4CCCC4)CC3)ccc21 | inactive
30 | COc1ccc(-c2nn3c(-c4ccc(OC)cc4)nnc3c3ccccc23)cc1 | inactive
